# Reference: publication PMC4336329 (PLoS ONE, 2015)
# The campaign covered roughly 310,000 compounds. About 2,200 (0.71%) showed an effect of 50% or more. The effect is printed as a negative number. The sample as a whole holds a higher share of strong results than the screen did.
# Target: human ether-à-go-go-related gene (hERG) potassium channel (human, UniProt Q12809)
# Test: primary screen, population patch clamp on CHO cells stably expressing hERG; higher = less effect of the substance
# Protocol: Briefly, Chinese hamster ovary (CHO) cells stably expressing the hERG channel were dislodged from tissue culture flasks and dispensed into PPC plates. […] During the recording, background leak currents were estimated by a 100 ms step to -80 mV from an initial holding potential of -70 mV and subtracted from the subsequent current measurement. The campaign was conducted in two phases using slight differences in recording protocol. In the first phase, the initial voltage pulse used a 100 ms step to -30 mV from a holding potential of -70 mV, a 2 s conditioning step to +25 mV, and a 2 s test step to -30 mV. During the second phase of the screen, the potential during the conditioning step was raised to +45 mV. In both phases of the campaign, a secondary voltage pulse was applied using the same parameters as the second phase initial pulse. The initial and secondary pulses were applied in the absence of compound, and upon application of 1 μM and 10 μM test concentrations. Small molecule effects on hERG current density were quantified by […].
# Chain of human ether-à-go-go-related gene (hERG) potassium channel (Q12809 whole entry, looked up): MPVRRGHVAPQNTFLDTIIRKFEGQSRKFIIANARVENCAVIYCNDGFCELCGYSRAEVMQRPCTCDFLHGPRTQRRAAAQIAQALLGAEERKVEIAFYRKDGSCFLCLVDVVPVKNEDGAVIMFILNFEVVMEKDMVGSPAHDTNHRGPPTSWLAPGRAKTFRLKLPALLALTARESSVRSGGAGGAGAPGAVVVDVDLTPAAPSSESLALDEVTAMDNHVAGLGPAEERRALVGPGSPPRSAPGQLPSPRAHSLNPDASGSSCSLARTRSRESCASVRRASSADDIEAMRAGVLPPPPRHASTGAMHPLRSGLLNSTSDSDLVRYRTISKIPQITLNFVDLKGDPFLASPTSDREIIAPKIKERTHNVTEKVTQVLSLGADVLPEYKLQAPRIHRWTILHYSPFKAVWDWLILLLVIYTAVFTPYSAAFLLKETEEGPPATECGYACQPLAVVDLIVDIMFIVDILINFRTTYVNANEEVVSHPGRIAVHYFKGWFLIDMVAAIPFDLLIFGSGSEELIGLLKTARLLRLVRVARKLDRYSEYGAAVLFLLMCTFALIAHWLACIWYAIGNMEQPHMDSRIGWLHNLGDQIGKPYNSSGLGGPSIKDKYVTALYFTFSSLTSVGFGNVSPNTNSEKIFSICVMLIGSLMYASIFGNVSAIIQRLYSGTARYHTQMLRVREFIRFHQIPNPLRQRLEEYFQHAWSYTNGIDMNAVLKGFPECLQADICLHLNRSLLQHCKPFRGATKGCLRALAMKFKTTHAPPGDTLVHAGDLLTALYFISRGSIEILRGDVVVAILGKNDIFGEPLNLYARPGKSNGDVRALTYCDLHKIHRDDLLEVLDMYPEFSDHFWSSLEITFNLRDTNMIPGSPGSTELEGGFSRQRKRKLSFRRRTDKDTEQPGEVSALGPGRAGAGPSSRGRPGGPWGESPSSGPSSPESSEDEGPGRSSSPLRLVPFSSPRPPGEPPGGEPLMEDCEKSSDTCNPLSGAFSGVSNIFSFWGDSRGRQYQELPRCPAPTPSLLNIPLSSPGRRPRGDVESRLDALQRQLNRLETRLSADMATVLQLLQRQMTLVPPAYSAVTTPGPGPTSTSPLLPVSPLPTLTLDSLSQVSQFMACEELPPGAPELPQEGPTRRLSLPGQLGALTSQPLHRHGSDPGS
row,Compound,"hERG current change (%, negative = inhibition) at 1uM"
1,CCN1C(=S)SC(=O)C1=C1C=C(C)N(Cc2ccco2)C(C)=C1,1.56%
2,CCOCCCNC(=S)Nc1ccc2nc(N3CCN(CC)CC3)cc(C)c2c1,10.7%
3,Cc1cc(C)c(-c2cc(C(F)(F)F)no2)c(=O)[nH]1,12.2%
4,COc1cc(NS(=O)(=O)c2ccc(NC(=O)/C=C/C(=O)O)cc2)nc(OC)n1,5.24%
5,C#CCNC(=O)C1CCN(c2cc(C)nc(-c3ccccc3)n2)CC1,-8.78%
6,O=c1cc2oc3cc(O)c(O)cc3c(-c3ccccc3[N+](=O)[O-])c-2cc1O,8.61%
7,O=C1CC2(CCN(C(=O)c3ccccc3[N+](=O)[O-])CC2)Oc2ccccc21,-19%
8,COc1ccc(-n2ccnc(SCC(=O)NC3CCCC3)c2=O)cc1,-4.46%
9,OCC1(Cc2ccccc2F)CCCN(CCc2ccccc2)C1 (stereo not shown),-30.5%
10,CCOC(=O)C1(CCOc2ccccc2)CCN(Cc2nccn2CC)CC1,-5.37%
11,CCN(CC)CCCNC(=S)Nc1ccc(Br)cc1,-8.09%
12,CC(C)c1csc(CN2CCN(Cc3ccc(F)c(F)c3)C(CCO)C2)n1 (stereo not shown),2.23%
13,Cc1cc2nnn(-c3nnc(-c4ccccc4)c4ccccc34)c2cc1C,5.53%
14,Cc1ccc(N2CC(C(=O)Nc3ccccc3C(=O)NC3CCCCC3)CC2=O)cc1 (stereo not shown),5.42%
15,CCc1cc(C(=O)N/N=C/c2ccc(O)cc2)c2ccccc2n1,9.78%
16,CCN1CCN(C(=O)c2cc3cc([N+](=O)[O-])ccc3oc2=O)CC1,-1.11%
17,Cc1ccc(C)c(NC(=O)CCN2C(=O)c3ccccc3C2=O)c1,15.3%
18,CCN1/C(=C/c2ccc3ccc(C)cc3[n+]2CC)Sc2ccccc21.[I-],-63.6%
19,O=P(O)(O)C(O)C(F)(F)C(F)(F)C(F)(F)C(F)F (stereo not shown),21.8%
20,COc1ccc(N(C(=O)c2ccc(Cl)cc2)C2=CC3CCC(C2)N3C)cc1.Cl (stereo not shown),-76.1%
21,Cc1ccc(C(=O)C2CCN(CC(=O)NCc3ccc(F)cc3)CC2)cc1,-17.5%
22,COc1ccc(-c2n[nH]c(=S)n2-c2ccc(Br)cc2)cc1OC,16.7%

row,Compound,"hERG current change (%, negative = inhibition) at 1uM"
1,O=C(c1cccc(C(F)(F)F)c1)C1CCCN(Cc2cccn2-c2ncccn2)C1 (stereo not shown),-105%
2,COc1ccc(C(=O)N/N=C/c2ccc(OC)c(COc3ccc(F)cc3)c2)cc1,1.17%
3,O=C(N/C(=C\c1cccc([N+](=O)[O-])c1)C(=O)N1CCOCC1)c1ccc([N+](=O)[O-])cc1,-2.31%
4,Cn1c(SCC(=O)NCCc2ccccc2)ncc(C(=O)Nc2ccc(F)cc2)c1=O,12.5%
5,O=C(c1ccc(OC2CCN(C/C=C/c3ccc(F)cc3)CC2)cc1)N1CCCC1,-74.9%
6,Cl.NS(=O)(=O)c1ccc(CCNCc2ccccc2OCc2ccc(F)cc2)cc1,-21.5%
7,Cc1ccc(-c2nnn(CC(=O)NCCC3=CCCCC3)n2)cc1,18.4%
8,CC(C)C(=O)Nc1ccc2c(c1)nc(CCN1CCN(c3ccccn3)CC1)n2C,6.24%
9,Cc1ccc2cc(CNCCc3ccccc3C)c(=O)[nH]c2c1,-42.9%
10,c1ccc2[nH]c(NCCCN3CCOCC3)nc2c1,14.6%
11,COC(=O)C1=C(c2ccc(F)cc2OCc2ccccc2)C[C@@H]2CC[C@H]1N2C(=O)NCCNC(C)=O,16.4%
12,O=C(c1cc2cc([N+](=O)[O-])ccc2oc1=O)N1CCOCC1,7.86%
13,COCCN(CC1CCCN(C2Cc3ccccc3C2)C1)C(=O)CCC(C)=O (stereo not shown),7.77%
14,OC(COc1ccc(F)cc1Cl)CN1CCC(Cc2ccccc2)CC1 (stereo not shown),-81.4%
15,COc1ccc(C)cc1S(=O)(=O)NCC(c1ccc2c(c1)OCO2)N1CCN(C)CC1 (stereo not shown),-54.9%
16,C/C(=N/NC(=O)Cc1ccccc1)c1ccc(C)s1,11.5%
17,CCOC(=O)C1=C(OCc2ccc(Cl)cc2)C2C=C(C)C=CC2N=C1 (stereo not shown),-18.1%
18,Cc1ccc(-n2c(=O)cc(N3CC(C)OC(C)C3)[nH]c2=O)cc1 (stereo not shown),10.6%
19,CCOc1ccc(N2C(=O)CC(NCCNc3ccc([N+](=O)[O-])cn3)C2=O)cc1 (stereo not shown),-37.8%
20,CN1CCN(c2ccc(Cl)cc2NC(=O)CC2OC(=O)c3ccccc32)CC1 (stereo not shown),-61.2%
21,C=C(C)CN1C(=O)c2ccccc2C1=O,4.89%
22,CN1CCN(c2nc(-c3cccs3)nc3ccccc23)CC1,-55%

row,Compound,"hERG current change (%, negative = inhibition) at 1uM"
1,OCC1(CCc2ccccc2)CCN(Cc2ccccc2Cl)CC1,-54.6%
2,COc1cc(S(=O)(=O)Nc2ccccc2N2CCCCC2)ccc1NC(C)=O,-4.5%
3,CCN1CCN(c2ncnc3sc(C(=O)Nc4ccccc4F)c(C)c23)CC1,-50.9%
4,COc1ccc(N=C2SC(C(=O)O)CC(=O)N2Cc2ccc(OC)c(OC)c2)cc1 (stereo not shown),10.8%
5,COc1cc(Br)c(C(=O)c2nccc3cc(OC)c(OC)cc23)cc1OC,10.6%
6,O=C(Nc1ccccn1)c1cc2ccccc2o1,9.79%
7,Cc1cc(=O)n(C)c(=O)n1CCCCCCOc1ccc([N+](=O)[O-])cc1,-11.1%
8,Cc1ccc(-c2cc(-c3ccccc3)cc(-c3ccccc3)[n+]2-c2ccc(C(=O)O)cc2)cc1.[O-][Cl+3]([O-])([O-])[O-],7.88%
9,CCOc1ccccc1CN1CCN(CCCc2ccccc2)CC1CCO (stereo not shown),-30%
10,Cc1cc(C)c2nc(N3CCC(C(=O)NCc4ccccn4)CC3)sc2c1,9.75%
11,CN(C)S(=O)(=O)c1ccc(C(=O)NCc2ccccn2)cc1,14.5%
12,Cc1ccc2nc3c(cc(C(=O)NCc4ccco4)c(=N)n3Cc3ccco3)c(=O)n2c1,-86.5%
13,N=c1c(C(=O)NCc2ccc3c(c2)OCO3)cc2c(=O)n3ccccc3nc2n1CC1CCCO1 (stereo not shown),-84.2%
14,COc1ccccc1CCNC(=O)C1CCN(c2nnc(C)c3c(C)n(-c4ccc(C)cc4)nc23)CC1,14.7%
15,O=C(NC1CCCCC1)c1ccc(NS(=O)(=O)c2cccc3cccnc23)cc1,12.5%
16,CCCCC(=O)Nc1c(-c2ccc(OC)c(OC)c2)c(=O)c2ccccc2n1C,10.7%
17,COc1cccc(-c2ocnc2C(=O)Nc2ccc(N3CCOCC3)cc2N2CCOCC2)c1,15.6%
18,CC(=O)N1CCN(C(=O)COc2ccc(Br)cc2)CC1,3.21%
19,O=C(NCCCn1ccnc1)/C(=C/c1ccc(F)cc1)NC(=O)c1ccccc1,-72.2%
20,O=C(CN1CCN(Cc2ccccc2Cl)CC1)N=Nc1c(O)[nH]c2ccccc12,-5.17%
21,O=C(O)CCC(=O)Nc1cccc(-c2csc(-c3ccccc3)n2)c1,4.25%
22,C/C(=N/NC(=O)c1ccc2c(c1)OCO2)c1cccc(NC(=O)C(C)(C)C)c1,9.89%

row,Compound,"hERG current change (%, negative = inhibition) at 1uM"
1,C/C(=N/NC(=O)c1ccc(C)nc1)c1ccc2c(c1)CCCC2,-4.02%
2,CC(C)OCP(=O)(c1ccccc1)c1ccccc1,6.74%
3,COc1cccc(-c2nc(CS(=O)(=O)CC(=O)NCCCN3CCN(C)CC3)c(C)o2)c1,11.2%
4,COc1nc(-c2ccccc2)ccc1-c1noc(-c2cccs2)n1,0.091%
5,Cc1ccc(C2(C)NC(=O)N(CC(=O)Nc3cc(S(=O)(=O)N4CCOCC4)ccc3C)C2=O)cc1 (stereo not shown),-9.42%
6,COc1cccc(NC(=O)CSc2nnc(-c3ccoc3C)n2-c2ccccc2)c1,-17.5%
7,Cc1nc2ccccc2c(=O)n1NC(=O)/C=C/c1ccccc1,-0.535%
8,CCn1c(Cn2nnc(-c3ccccc3)n2)nnc1SCC(=O)Nc1ccc(C(C)=O)cc1,5.63%
9,N#Cc1ccc(CN2CCN(CC(=O)Nc3ccccc3C(=O)NC3CC3)CC2)cc1,-87.4%
10,Cc1ccc(SCCOCCN2CCc3ccccc3C2)cc1,-6.57%
11,Cc1cccc(OCC(O)CN2CCc3ccccc3C2)c1.Cl (stereo not shown),-0.945%
12,CCOc1ccccc1N1CCN(C(=O)c2cccc(S(=O)(=O)N3CCOCC3)c2)CC1,10.8%
13,CC(=O)c1ccc(NC(=O)Cc2ccsc2)cc1,14.1%
14,N=c1c(C(=O)NCc2ccc3c(c2)OCO3)cc2c(=O)n3ccccc3nc2n1Cc1cccnc1,-51.5%
15,CCC(=O)N1CCN(c2ccnc3cc(Cl)ccc23)CC1,-25.7%
16,CCc1ccc2oc(-c3cc(N)ccc3Cl)nc2c1,12%
17,O=C(NCCCNC(=O)c1ccc(-c2cccc(Cl)c2)o1)c1cnccn1,-12.5%
18,Cc1ccccc1-c1nc(CN2CCC(C(=O)NCc3ccco3)CC2)c(C)o1,-34.7%
19,COc1ccc(F)cc1C(=O)C1CCCN(Cc2c[nH]c3ccccc23)C1 (stereo not shown),-18.6%
